Compound activity from PubChem BioAssay.
A selection: hits, their analogues and other compounds. The true share with any hit is near 19%.
CHX counter = counter-screen hit for Shiga toxin inhibitors, cycloheximide. cell reporter, cycloheximide protein synthesis inhibition counterscreen. max response, %. 300,000 compounds, 12% hits; in the data active = max response mostly above about 13%, no sharp cut-off; inactive = mostly below about 14%; note: read at 38.3 µM for the half of the compounds with a filed dose; 0% is about no effect
LASV entry inh = inhibitors of Lassa virus binding or cell entry | Lassa virus pseudotype entry inhibition, cell reporter | Potency, µM (highest dose often 37.9 µM), for the others: top-dose activity change, negative = inhibition, actives largely listed as inhibitors | 300,000 compounds, 1.2% hits | AID 540256; calls by dose curve; tested in HEK293 cells; note: potency is the fitted concentration of half-maximal effect; % is set by controls: 0 for no effect and ±100 for the full control effect; nearly all actives have a fitted effect of over 50% in size
Shiga inhibitor = Shiga toxin inhibition; Vero cells, Shiga toxin protein synthesis inhibition reporter; inhibition, % at 38.7 µM; 290,000 compounds, 9.2% hits; AID 2315; in the data active = inhibition mostly above about 28%, no sharp cut-off; inactive = mostly below about 43%; note: 0% is about no effect
Pf growth 96h = inhibits malaria parasite growth, 96 h; 320,000 compounds, 6.9% hits; Potency, µM (doses to about 28.7 µM), inactives show at the highest dose activity change, negative = inhibition, most hits filed as inhibitors; P. falciparum luciferase reporter growth, 96 h; note: potency is the fitted concentration of half-maximal effect; % is set by controls: 0 for no effect and ±100 for the full control effect
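Readout is luminescence from an integrated firefly luciferase in P. falciparum. Red cells, 2% hematocrit and 0.05% parasitemia final, were cultured with compound through two parasite generations (96 hours) at 37 C, 5% CO2.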
MARV entry inh = Marburg virus entry inhibition; Potency, µM (doses to about 37.8 µM), without a hit: top-dose activity change, negative = inhibition, usual class: inhibitors; 300,000 compounds, 1.8% hits; Marburg virus pseudotyped entry inhibition, cell reporter; calls by dose curve; tested in HEK293 cells; note: potency is the fitted concentration of half-maximal effect; % is set by controls: 0 for no effect and ±100 for the full control effect
Pf growth 48h = P. falciparum growth inhibition at 48 hours (one generation); P. falciparum luciferase growth in erythrocytes, 48 h; Potency, µM (series often up to 28.7 µM), for inactives: top-dose activity change, negative = inhibition, hits mostly inhibitors; 310,000 compounds, 5.9% hits; AID 504832; note: potency is the fitted concentration of half-maximal effect; % is set by controls: 0 for no effect and ±100 for the full control effect
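Growth was read as firefly luciferase luminescence after a 48 h, 37 C, 5% CO2 exposure of compounds to reporter-bearing P. falciparum cultures (0.1% parasitemia, 2% hematocrit final) in Albumax-supplemented RPMI 1640.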
* = called active by the depositor; i = inactive; ? = inconclusive; . = no result given; [ ] = another dose, or the depositor's remark. Unless noted, calls come from the whole dose curve; as a rule, active = well fitted inhibition curve with a large enough effect; inconclusive = small, poorly fitted or top-dose-only effect, or another doubt; inactive = no such curve, though single readings can be large or run the other way.

SMILES	CHX counter	LASV entry inh	Shiga inhibitor	Pf growth 96h	MARV entry inh	Pf growth 48h
c1ccc(Oc2cnc3ccccc3n2)cc1	21	0%	35	3%	-1%	10%
COc1ccc(Cc2nc(-c3ccc(Br)o3)no2)cc1OC	18*	.	52	?	.	.
Cc1ccc(S(=O)(=O)N2CCN(C(=O)COC(=O)CCOc3ccccc3C)CC2)cc1	.	-27%	.	6%	?	2%
O=C(Cc1cccs1)N=Nc1c(O)[nH]c2ccccc12	56*	.	85*	?	.	?
Cc1c(NC(=O)c2ccc3c(c2)C(=O)N(Cc2ccco2)C3=O)cccc1C(=O)O	3	9%[46.1 µM]	-14	54%	?	10%
NC(=O)CSc1n[nH]c(=O)n1CCc1ccccc1	2	8%[46.1 µM]	-2	-6%	15%[46.1 µM]	-24%
COc1ccc(Cl)cc1NC(=O)Nc1cnccn1	-1	.	-8	?	.	?
COc1cc(CNc2nc3ccccc3s2)cc(OC)c1OC	12	?	-7	27%	?	-3%
CN(C)C1C(=O)C(C(N)=O)=C(O)C2(O)C(=O)C3=C(O)c4c(O)cccc4C(C)(O)C3C(O)C12 (stereo not given)	13	.	10	2.6µM*	.	?
O=C(/C=C/Nc1ccc(Oc2ccccc2)cc1)c1ccco1	56*	?	70*	-33%[5.75 µM]	?	270%
C/C(=N/OC(=O)c1ccc(C)cc1)c1ccc(N2C(=O)C3CCCCC3C2=O)cc1 (stereo not given)	1	-5%	-14	19%	3%[46.1 µM]	-6%
COC(=O)c1cc2occc2n1CC(=O)Nc1ccc(OC)c(OC)c1OC	-3	1%	2	135%	0%	.
CCc1nnc(NC(=O)CSc2nc3c(cc2C#N)CCCC3)s1	35*	?	58*	73%	-13%[46.1 µM]	104%
CCN(Cc1ccncc1)C(=O)c1ccc(Br)o1	-1	.	-5	3%	.	9%
CC(=O)N1CC=CC1(CC(C)C)C(=O)NCCN1CCOCC1 (stereo not given)	34*	19%	55*	24%	-6%	34%
COc1ccc(-c2nc(NC(=O)C3CC(=O)N(Cc4ccco4)C3)sc2C)cc1 (stereo not given)	.	.	.	?	.	12µM*
Cc1nc2sccn2c(=O)c1CCN1CCC(=C(c2ccccc2)c2ccc(F)cc2)CC1	-5	?	-16	15µM*	?	15µM*
O=C(COC(=O)C12CC3CC(CC(O)(C3)C1)C2)Nc1ccc(Cl)cc1F	.	.	.	i	.	495%
CCOc1ccc(OCC)c(NC(=O)c2ccc(CNc3c(N4CCOCC4)c(=O)c3=O)cc2)c1	-1	5%	-1	?	-1%	?
O=C(Nc1ccc(Br)cc1F)c1ccc2c(c1)OCCO2	21*	?	41	4%	6.3µM*	50%
CCN(CC)Cc1c(C(=O)N/N=C/c2ccco2)nnn1-c1nonc1N	1	.	-3	-20%	.	7%
COc1cc(/C=C2/SC(=S)N(Cc3ccccc3)C2=O)ccc1O	-1	4%[46.1 µM]	35	?	13%[46.1 µM]	?
COC(=O)C1=C(C)NC2=C(C(=O)CC(c3cccs3)C2)C1c1ccsc1 (stereo not given)	-8	?	-11	34%	-28%	0%
Cc1ccc(-c2nnc3sc(-c4ccncc4)nn23)cc1	-2	15%	-9	.	5.8µM*	-16%
CCCC(=Nc1ccccc1)C1=C(O)C(C(=O)OC)C(C)(C)CC1=O (stereo not given)	-2	6%	-9	-4%	12%	7%
SMILES	CHX counter	LASV entry inh	Shiga inhibitor	Pf growth 96h	MARV entry inh	Pf growth 48h
O=C1/C(=C/c2ccccc2)CN(C(=O)CCN2CCOCC2)C/C1=C\c1ccccc1	.	1.4µM*	.	.	?	.
COc1ccc(C(=O)/C=C/c2ccccc2F)c(OC(=O)c2ccc([N+](=O)[O-])cc2)c1	49*	?	60	0%	?	4%
O=C(/C=C/c1ccc(Cl)cc1Cl)Nc1ccncc1	50*	19%	96*	-5%	?	21%
Cc1ccc(S(=O)(=O)N2CCC[C@H]2C(=O)Nc2ccccc2Cl)cc1	.	0%[46.1 µM]	.	.	?	.
O=[N+]([O-])c1ccc(-c2cnc3ccccc3n2)cc1	26*	20%	32*	-22%	?	111%
O=C(O)/C=C/c1cccc2c1OCCO2	2	.	-5	41%	.	?
